# Experimental data as given in PubChem BioAssay (NCI).
# This is part of a sample that, as a whole, favours compounds with a hit. Of some 83,000 tested, about 20% had one in any assay.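 Plates (96-well) were seeded with cells, treated with compound at one concentration, and incubated for 48 hours before percent growth was determined.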 Active and inactive are the calls of the source. How the source made its calls: active means growth percent below 10; inactive means the rest.
# Tested on: HL-60(TB) leukemia
# Assay: NCI-60 one-dose screen, 48 h (100 = growth as untreated, 0 = no growth, -100 = all killed)
# Conditions: 10 µM unless noted
row,SMILES,growth
1,COc1cc(/C=C/C(=O)c2c(C)n([O-])c3cc(C)c(C)cc3[n+]2=O)cc(OC)c1OC,32.9% (inactive)
2,CC1CCC(C)N(C)C1 (stereo unspecified),96.2% (inactive)
3,CC(C)N(CCOc1ccc(-c2nc3sccn3c2-c2ccnc(S(C)(=O)=O)n2)cc1)C(C)C,85.8% (inactive)
4,O=C(CC(CC(=O)c1ccccc1)c1ccccn1)c1ccccc1,104% (inactive)
5,NS(=O)(=O)c1ccc(C(=O)NN2C(=O)c3c(Br)c(Br)c(Br)c(Br)c3C2=O)cc1,103% (inactive)
6,CCC(c1cccc(O)c1)C(CC)c1cccc(O)c1 (stereo unspecified),20.7% (inactive)
7,CNC(=O)c1[nH]cc(-c2ccccc2)c1-c1cc(OC)c2c(c1OC)OCO2,93.3% (inactive)
8,O=C(Nc1ccc(-n2ccc3c(NC(=O)c4ccccc4)ncnc32)cc1)Nc1ccc(Cl)c(Cl)c1,62.1% (inactive)
9,CC(=S)NC(=O)C(=O)/C=C1/NC(=O)C(=O)S1,104% (inactive)
10,COc1ccc(-c2nc3sccn3c2-c2cc(-c3cc(OC)c(OC)c(OC)c3)on2)cc1,23.5% (inactive)
11,O=C(O)c1ccc([N+](=O)[O-])cc1S(=O)(=O)O,108% (inactive)
12,CCOC(=O)C#Cc1c(C(=O)OCC)nnn1Cc1ccc(C(F)(F)F)cc1,39% (inactive)
13,Cc1ccc(C(=O)c2ccc(CC(=O)N/N=C/c3ccc(O)cc3O)n2C)cc1,4.48% (active)
14,CC(C)N(C(=O)c1ccccc1)C(C)C,100% (inactive)
15,CN1CC[C@@H](c2c(O)cc(O)c3c(=O)cc(-c4ccccc4Cl)oc23)[C@@H]1CO,-28.6% (active)
16,COc1cc(/C=N/NC(=O)c2ccc(C(F)(F)F)nc2Nc2ccc(Cl)cc2C)ccc1O,4.41% (active)
17,CCCCC1COc2cccc3c2N1C=C/C3=C\C(=O)N(C)c1ccccc1 (stereo unspecified),9.39% (active)
18,COc1ccc(/C=C(\C#N)n2nnc3ccc(Cl)cc32)cc1,86.6% (inactive)

row,SMILES,growth
1,C/C(Cc1ccc(Cl)cc1)=C(\c1ccc(O)cc1)c1ccc(Cl)cc1,95.7% (inactive)
2,O=C1/C=C/[C@@H](O)[C@@H]2C[C@@H](O)C[C@H]2/C=C/CCC[C@H]([C@@H](O)CO)O1,101% (inactive)
3,Nc1n[nH]c2cccc(C#Cc3cccc(NC(=O)c4ccc(N5CCOCC5)c(C(F)(F)F)c4)c3)c12,2.04% (active)
4,O=[N+]([O-])c1ccc(N2c3ccncc3Sc3ccncc32)cc1,102% (inactive)
5,COc1cc(-c2nc3occn3c2-c2ccnc(NCCCNS(=O)(=O)c3ccccc3)n2)ccc1F,39.6% (inactive)
6,N#CSCC1CC(O)(c2ccccc2)C(c2ccccc2)C(c2ccc(Cl)cc2)O1 (stereo unspecified),-1.83% (active)
7,O=C(Nc1cn[nH]c1-c1nc2ccc(CN3CCOCC3)cc2[nH]1)NC1CC1,-27.1% (active)
8,CCOC(=O)C1(C)CCCC1N (stereo unspecified),98.5% (inactive)
9,CCCCC[C@H]1C/C=C2/C(=O)C=C[C@@H]2C/C=C\CCCC(=O)O[C@@H](CCCCC)C/C=C2/C(=O)C=C[C@@H]2C/C=C\CCCC(=O)O1,-47.6% (active)
10,C=C(CN1CCN(c2cccc(C(F)(F)F)n2)CC1)c1ccc(C(=O)Nc2ccccc2N)cc1,-27.4% (active)
11,COc1cc(/C=C/C(=O)Nc2cccnc2Nc2ccc(F)cc2)cc(OC)c1OC,107% (inactive)
12,O=S(=O)(O)CCl,94.7% (inactive)
13,C[C@H](NC(=O)[C@@H]1CSSC[C@@H](NC(=O)c2nc3ccccc3cc2O)C(=O)NCC(=O)N1C)c1ccccc1,-27.6% (active)
14,Cc1cc(N/N=C/c2nc(-c3ccccc3)oc2C)c2cc(Cl)ccc2n1,-37.4% (active)
15,O=c1[nH]c(-c2ccc(Cl)cc2)cn1-c1ccc(-n2cc(-c3ccc(Cl)cc3)[nH]c2=O)cc1,112% (inactive)
16,C=C(C)[C@@H]1CC[C@]2(C(=O)OCCOCCOCC[P+](c3ccccc3)(c3ccccc3)c3ccccc3)CC[C@]3(C)[C@H](CC[C@@H]4[C@@]5(C)CC[C@H](C)C(C)(C)[C@@H]5CC[C@]43C)[C@@H]12,-72.5% (active)
17,O=C1C2CC=CCC2C(=O)N1CNc1ccc(Cl)cc1 (stereo unspecified),52.9% (inactive)
18,CO[C@H]1/C=C/O[C@@]2(C)Oc3c(C)c(O)c4c(O)c(c(/C=N/N5C(C)CN(Cc6ccc(C#N)cc6)CC5C)c(O)c4c3C2=O)NC(=O)/C(C)=C\C=C\[C@H](C)[C@H](O)[C@@H](C)[C@@H](O)[C@@H](C)[C@H](OC(C)=O)[C@@H]1C (stereo partly specified),-37% (active)
